From PubChem BioAssay (NCI) come the findings set out here.

About 83,000 compounds went through this panel and 20% of them were active in at least one assay; those are over-represented in the sample as a whole.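 In brief: 96-well plates, 48 h treatment, single concentration, percent growth endpoint.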 Unmarked numbers belong to inactive results. The source made the active and inactive calls.

This test concerns T-47D breast. The experiment in a line: NCI-60 one-dose screen, 48 h (100 = growth as untreated, 0 = no growth, -100 = all killed). The settings on record: 10 µM. The method, then:
Growth inhibition of the T-47D human tumor cell line is measured as a screen for anti-cancer activity. Cells are grown in 96 well plates and exposed to the test compound for 48 hours. Compounds are tested at a single concentration, which is 10^-5 M for most compounds. The reported endpoint is percent growth (GI% or GIPRCNT), where numbers from 0 - 100% represent growth inhibition, and numbers from -100% - 0 represent cell death. For example, a value of 40 represents 60% growth inhibition. A value of 0 means no net growth occurred over the course of the experiment. A value of -40 indicates 40% of cells at the beginning of the experiment died by the end of the experiment. A value of -100 means all cells are dead at the end of the experiment.
NCI-60 Human Tumor Cell Lines Screen was performed using the standard one-dose NCI protocol, which is described in more detail at https://dtp.cancer.gov/discovery_development/nci-60/default.htm.
Compounds with GIPRCNT values below 10 were considered active. Activity score was based on GIPRCNT using the following formula: […]
Score is 0 for GIPRCNT values of 100 or above, 50 for GIPRCNT values of 0, and 100 for GIPRCNT values of -100.
On to `O=C1c2[nH]cc(CN[C@@H]3CCCN3)c2C(=O)c2c1c(O)c1ccccc1c2O`, for which the growth was -72.4% (active).

On to `COc1ccccc1CNCCCCCCCCCCCCN1C(=O)c2ccc3c4c(ccc(c24)C1=O)C(=O)N(CCCCCCCCCCCCNCc1ccccc1OC)C3=O`, for which the growth is 119%.

As for `COc1ccc(OC)c(C2C(C#N)=C(N)Oc3cc(O)ccc32)c1` (stereo not given), the growth was 86.7%.

`Nc1nc(N)c(N=Nc2c(Br)cc(S(N)(=O)=O)cc2Br)c(N)n1`: the growth was 88.6%.

Consider `Cc1cccc2c(=O)c3c(sc12)c(NCCCN)nc1ccccc13`, for which the growth is 43.9%.

As to `Cn1c2c(cc(S(=O)(=O)c3ccccc3)c1=O)CCc1c-2cnn1-c1cccc(Cl)c1`, the growth was 64.4%.

Regarding `CCCN1CCN(c2ccc3nc(-c4ccc5nc(-c6ccc(C(F)(F)F)cc6)[nH]c5c4)[nH]c3c2)CC1`, the growth was 48%.

Consider `COC(=O)c1c2c(c(C)[n+]([O-])c1C)C(=O)C=C(NCc1cccc(Cl)c1)C2=O`, for which the growth is -37.6% (active).

For the molecule `CCCCC(CCCC)(S(=O)(=O)CC)S(=O)(=O)CC`, the growth was 101%.

On to `CCCCCCCCCCCCCCNc1nc(CO)ncc1-c1ccc(C(F)(F)F)cc1`, for which the growth is 95.6%.

With `O=C1/C(=C/c2ccc(Cl)cc2)N=C(c2ccccc2)N1CCc1cccs1`, the growth was 97.7%.

In the case of `CN1CCc2c(c3ccccc3c3ccccc23)C1`, the growth is 55.5%.

On to `Cc1nc2cc(Nc3nc(NCCO)nc(Nc4ccc(F)cc4)n3)ccc2n1Cc1ccccc1`, for which the growth was 65.3%.

As for `CCN1CCN(c2nc3ccccc3c3c(=O)c4cc(F)ccc4sc23)CC1`, the growth was 65.1%.

With `CC(C)(C)CC(C)(C)N(CSc1ccc(Cl)cc1)CSc1ccc(Cl)cc1`, the growth was 63.2%.

Turning to `COc1ccc(C(=O)COc2cccc(/C=C3\CSc4ccc(C)cc4C3=O)c2)cc1`, the growth is 79.7%.

Turning to `FC(F)(F)c1ccc2c(c1)n1cnnc1c1nncn21`, the growth was 102%.

Consider `NS(=O)(=O)c1ccc(C(=O)N/N=C(\CS(=O)(=O)c2ccccc2)c2cc3cc(Br)ccc3o2)cc1`, for which the growth was 88.1%.

Take `C=C[C@H]1C[C@@H]2C[C@@H]3[C@H]4C/C=C\C(=O)NCCCC5NC(=O)C(=C(O)/C=C/[C@@H]4CC(=O)[C@H]3[C@@H]2[C@H]1C)C5=O` (stereo not given in full): the growth is -53.5% (active).

Consider `COC1(OC)C2(Cl)C=C(c3ccccc3)C1(Cl)C(Cl)=C2Cl` (stereo not given), for which the growth is 95.6%.

Consider `FC(F)(F)Oc1ccc2c(c1)C[C@H]1C[C@@H](c3ccoc3)N2O1`, for which the growth is 94.8%.

With `O=C1C2CC3C(CC2C(=O)[N]1[Sn]([c]1ccccc1)([c]1ccccc1)[c]1ccccc1)C1(Cl)C(Cl)=C(Cl)C3(Cl)C1(Cl)Cl` (stereo not given), the growth was -50.3% (active).

On to `COc1ccc(NC(=O)c2ccc3c(c2)nc(-c2ccc(Cl)cc2)n3-c2cc(C(C)(C)C)[nH]n2)cc1`, for which the growth was 74.5%.

Take `CS(=O)(=O)Nc1cccc(C(=O)NCc2ccc(N3CCOCC3)cc2)c1`: the growth was 95.4%.

On to `Cc1cc(=O)[nH]n1-c1cc(Cl)ccc1N`, for which the growth was 105%.

With `CCN1CCN(C(=S)SCC(=O)Nc2nc3ccc(OC)cc3s2)CC1`, the growth is 86.6%.

For `COc1ccc(-n2ncc3c4nc(OC)c(S(=O)(=O)c5ccccc5)cc4ccc32)cc1`, the growth is 57%.

As to `Nc1cc(Br)c(-c2nnc(CCC(=O)c3nc4ccccc4[nH]3)o2)c(Br)c1`, the growth was 72.6%.

`Cn1c(=O)c2c(-c3ccccc3F)n(-c3ccc4c(c3)OCO4)cc2n(C)c1=O`: the growth was 81.3%.

For the molecule `COc1ccc(-c2nc(Nc3ccc(F)cc3)nc(Nc3ccc4c(c3)nc(C)n4Cc3ccccc3)n2)cc1`, the growth was 11.5%.

Regarding `Cc1ccc(C)c2c1sc1nc3nc4sc5ccccc5n4c(=N)c3c(=O)n12`, the growth is 78.9%.

Take `COc1ccc(-c2nc3sc(C)nn3c2-c2nc3cc(C)c(C)cc3[nH]2)cc1`: the growth is 95.4%.

In the case of `CCN1C(=O)C2(Nc3ccccc3S2)c2cc(C)ccc21` (stereo not given), the growth is 93.5%.

For the molecule `Nc1ccccc1-c1n[nH]c(=O)[nH]c1=O`, the growth was 114%.

On to `CN1CCc2c(Sc3ccc(C(=O)NO)cc3)c3ccccc3n2C1`, for which the growth was 39.7%.

Take `COc1ccc(-n2ncc3c2ccc2cc(S(=O)(=O)c4ccccc4)c(=O)n(C)c23)cc1`: the growth was 90.6%.

Regarding `COc1cc(C2CC(=O)Nc3c2ccc2ccccc32)cc(Br)c1OC` (stereo not given), the growth was 51.2%.

On to `NC(=O)c1nc2c([nH]c1=O)CCCC2`, for which the growth is 92.7%.

For `CC(C)(C)[Si](C)(C)OC1[C@@H](COC(=O)NC(=O)CCl)O[C@@H](n2cnc3c(N)ncnc32)[C@H]1O[Si](C)(C)C(C)(C)C` (stereo not given in full), the growth is 76.3%.

For the molecule `FCOC(C(F)(F)F)C(F)(F)F`, the growth was 97.9%.
